Test results as given in PubChem BioAssay AID1259341 (Broad Institute, 2017).
The source made the active and inactive calls.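 How the source made its calls: active means activity change under -35% in any replicate well, with more than 20 beads read in that well; inactive means the rest.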

Each compound was assayed against Caspase recruitment domain-containing protein 9 (Homo sapiens) + E3 ubiquitin-protein ligase TRIM62 (Homo sapiens) (UniProt Q9H257+Q9BVG3) (assay: CARD9/TRIM62 protein interaction inhibitors – cell lysate, HEK293FT lysates, Luminex bead ELISA, primary screen (AID 1259341;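 further: PE anti-Flag signal of Flag-CARD9 captured by myc-TRIM62 beads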)). Conditions: PE fluorescence, active compounds read low, concentration not given here.
Caspase recruitment domain-containing protein 9 (Homo sapiens) + E3 ubiquitin-protein ligase TRIM62 (Homo sapiens), sequence (Q9BVG3 whole entry, looked up, the tested form may be a part): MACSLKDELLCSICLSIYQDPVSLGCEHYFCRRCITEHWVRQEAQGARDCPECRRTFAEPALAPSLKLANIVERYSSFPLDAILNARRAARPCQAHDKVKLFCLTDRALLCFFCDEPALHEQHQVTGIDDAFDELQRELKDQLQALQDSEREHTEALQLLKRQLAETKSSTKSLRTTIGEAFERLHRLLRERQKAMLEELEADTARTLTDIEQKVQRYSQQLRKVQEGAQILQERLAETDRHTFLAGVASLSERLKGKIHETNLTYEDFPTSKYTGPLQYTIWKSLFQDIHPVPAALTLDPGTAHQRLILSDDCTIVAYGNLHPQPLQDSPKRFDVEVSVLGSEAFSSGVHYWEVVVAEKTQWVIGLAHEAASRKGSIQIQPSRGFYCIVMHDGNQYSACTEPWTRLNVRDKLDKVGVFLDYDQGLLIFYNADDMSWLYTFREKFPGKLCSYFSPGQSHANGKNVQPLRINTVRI
Caspase recruitment domain-containing protein 9 (Homo sapiens) + E3 ubiquitin-protein ligase TRIM62 (Homo sapiens), sequence (Q9H257 whole entry, looked up, the tested form may be a part): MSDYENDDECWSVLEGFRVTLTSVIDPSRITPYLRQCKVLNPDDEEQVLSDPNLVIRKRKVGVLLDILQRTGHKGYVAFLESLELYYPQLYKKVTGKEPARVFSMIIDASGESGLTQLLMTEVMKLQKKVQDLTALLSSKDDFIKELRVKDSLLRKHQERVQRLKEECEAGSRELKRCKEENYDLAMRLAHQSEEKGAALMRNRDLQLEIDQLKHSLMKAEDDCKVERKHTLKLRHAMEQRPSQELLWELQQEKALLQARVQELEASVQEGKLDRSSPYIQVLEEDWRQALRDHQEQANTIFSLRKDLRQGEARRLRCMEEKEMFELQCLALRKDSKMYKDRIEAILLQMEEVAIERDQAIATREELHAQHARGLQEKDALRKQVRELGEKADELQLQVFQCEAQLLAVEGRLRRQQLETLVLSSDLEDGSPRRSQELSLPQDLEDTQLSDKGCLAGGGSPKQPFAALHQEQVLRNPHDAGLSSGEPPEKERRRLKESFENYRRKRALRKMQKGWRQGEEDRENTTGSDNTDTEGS

Activity change, negative = inhibition, inactive:
COc1ccc(S(=O)(=O)Nc2ccc3c(c2)C(=O)N([C@H](C)CO)C[C@H](C)[C@@H](CN(C)C(=O)C2CCCCC2)OCCCC[C@H](C)O3)cc1 -4.07%
CS(=O)(=O)c1ccc2ccn(O)c2c1 -9.61%
FC(F)(F)c1cc(Cl)c2nnc(C(F)(F)Cl)n2c1 1.08%
Cc1cccc(NC(=O)Cc2coc3ccc4ccccc4c23)n1 -0.738%
COc1ccc2nc(-c3ccco3)c(-c3ccco3)nc2c1 -3.64%
N#Cc1c(-c2ccco2)cc(-c2ccccn2)nc1N 1.52%
COc1ccc(S(=O)(=O)N2CCOCC2)cc1NC(=O)c1cccc(-n2cccc2)c1 -8.72%
O=C(Nc1ccc2oc(-c3ccncc3)nc2c1)c1ccc2c(c1)OCO2 -8.29%
Cc1cc(C(=O)NCc2ccco2)on1 -1%
O=C(Cn1c(=O)cc(C(=O)N2CCc3ccccc3C2)c2ccccc21)NCc1ccc2c(c1)OCO2 -5.84%
Cc1ccc(-c2cc(C(=O)Nc3ccccn3)c3ccccc3n2)o1 -4.7%
O=C(COc1cccnc1[N+](=O)[O-])c1ccc(Cl)s1 -9.96%
CCc1nc(OCc2ccco2)c2sc3nc4c(cc3c2n1)COC(C)(C)C4 -2.36%
O=C(CCc1nc(-c2ccccc2)no1)NCC1CNCCOC1 (stereo unspecified) 18.6%
Cn1ncc2c(NNC(=O)c3cc(O)cc(O)c3)ncnc21 1.25%
CCC12CCCN3CCc4c(n(c5ccccc45)C(O)(C(=O)OC)C1)C32 (stereo unspecified) -2.25%
Cc1ccc(C)n1Nc1nc(O)cs1 1.72%
O=C1CC2(CCN(C(=O)Nc3ccccc3)CC2)CN1Cc1ccc(Cl)cc1 -3.18%
COc1ccc(S(=O)(=O)c2ccccc2)cc1NS(=O)(=O)c1cccc(C(=O)O)c1 -0.344%
C[C@H](CO)N1C[C@H](C)[C@@H](CN(C)CC2CCCCC2)OCCCC[C@H](C)Oc2ccc(NS(C)(=O)=O)cc2C1=O -25.8%
CCC1c2ccc(C)n2CCN1C(=O)Nc1ccccc1C(=O)OC (stereo unspecified) 22.8%
CCOC(=O)C1CCN(C(=O)CN(Cc2ccccc2)S(C)(=O)=O)CC1 -5.24%
O=C(O)c1ccc2nc(-c3ccco3)c(-c3ccco3)nc2c1 -13.9%
COCCCNC(=O)C1CCN(c2ccc(N3CCOCC3)nn2)CC1 28.3%
CC1(C)Cc2c(c(N3CCOCC3)nc3sc(C(=O)NCc4ccco4)c(N)c23)CO1 -2.46%
O=C(O)c1ccccc1SC1CC(=O)N(Cc2ccccc2)C1=O (stereo unspecified) 6.92%
CC(=O)c1sc2nc(-c3ccco3)ccc2c1N -8.74%
COc1c(C(=O)O)csc1Br -20.4%
Cc1cnc(C)c(N2CCN(C(=O)[C@H]3CC[C@@H](N)C3)CC2)n1 2.01%
On1c(-c2ccco2)nc2c1CCc1nonc1-2 -2.2%
Cc1ccc(Cc2cnc(N)s2)o1 18.6%
N#Cc1c(N)oc(-c2ccco2)c1-c1ccco1 -6.71%
Cc1nc2ccccc2nc1CSCc1ccco1 1.2%
CC(=O)Nc1ccc2nc3c(=O)n(C)c(=O)n(C)c3nc2c1 3.76%
O=C(COC(=O)CCC(=O)c1cccs1)NCc1ccco1 0.961%
Nc1ccc2ncccc2c1N 1.19%
